Assay results as given in PubChem BioAssay.
Inconclusive results are not listed. Calls of active or inactive are those of the source.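 How the source made its calls, unless noted: active means viability at or below 10% of carrier control in both of two separate runs; inconclusive means viability at or below 10% in only one of the two runs; inactive means the rest.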

Legend:
[1] = reducers of endogenous Her2 protein level, primary screen, SKBR3 breast tumor cells, AlphaScreen, ATP viability (AID 461;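 active means Her2 level under about 52% in both replicate screens, with viability over 70% of control, limit read from the data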;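 on Her2 level: lower value means less Her2 protein in the cells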;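 on viability: percent of carrier control wells set as 100% viability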); conditions: 18-24 h, measured here: SKBR3 viability, ATP luminescence, at 10 µM
[2] = biological target: Receptor tyrosine-protein kinase erbB-2 (Homo sapiens) (UniProt P04626); assay: as above; conditions: 18-24 h, at 10 µM, stronger effect = lower value
Receptor tyrosine-protein kinase erbB-2 (Homo sapiens), sequence (P04626 whole entry, looked up): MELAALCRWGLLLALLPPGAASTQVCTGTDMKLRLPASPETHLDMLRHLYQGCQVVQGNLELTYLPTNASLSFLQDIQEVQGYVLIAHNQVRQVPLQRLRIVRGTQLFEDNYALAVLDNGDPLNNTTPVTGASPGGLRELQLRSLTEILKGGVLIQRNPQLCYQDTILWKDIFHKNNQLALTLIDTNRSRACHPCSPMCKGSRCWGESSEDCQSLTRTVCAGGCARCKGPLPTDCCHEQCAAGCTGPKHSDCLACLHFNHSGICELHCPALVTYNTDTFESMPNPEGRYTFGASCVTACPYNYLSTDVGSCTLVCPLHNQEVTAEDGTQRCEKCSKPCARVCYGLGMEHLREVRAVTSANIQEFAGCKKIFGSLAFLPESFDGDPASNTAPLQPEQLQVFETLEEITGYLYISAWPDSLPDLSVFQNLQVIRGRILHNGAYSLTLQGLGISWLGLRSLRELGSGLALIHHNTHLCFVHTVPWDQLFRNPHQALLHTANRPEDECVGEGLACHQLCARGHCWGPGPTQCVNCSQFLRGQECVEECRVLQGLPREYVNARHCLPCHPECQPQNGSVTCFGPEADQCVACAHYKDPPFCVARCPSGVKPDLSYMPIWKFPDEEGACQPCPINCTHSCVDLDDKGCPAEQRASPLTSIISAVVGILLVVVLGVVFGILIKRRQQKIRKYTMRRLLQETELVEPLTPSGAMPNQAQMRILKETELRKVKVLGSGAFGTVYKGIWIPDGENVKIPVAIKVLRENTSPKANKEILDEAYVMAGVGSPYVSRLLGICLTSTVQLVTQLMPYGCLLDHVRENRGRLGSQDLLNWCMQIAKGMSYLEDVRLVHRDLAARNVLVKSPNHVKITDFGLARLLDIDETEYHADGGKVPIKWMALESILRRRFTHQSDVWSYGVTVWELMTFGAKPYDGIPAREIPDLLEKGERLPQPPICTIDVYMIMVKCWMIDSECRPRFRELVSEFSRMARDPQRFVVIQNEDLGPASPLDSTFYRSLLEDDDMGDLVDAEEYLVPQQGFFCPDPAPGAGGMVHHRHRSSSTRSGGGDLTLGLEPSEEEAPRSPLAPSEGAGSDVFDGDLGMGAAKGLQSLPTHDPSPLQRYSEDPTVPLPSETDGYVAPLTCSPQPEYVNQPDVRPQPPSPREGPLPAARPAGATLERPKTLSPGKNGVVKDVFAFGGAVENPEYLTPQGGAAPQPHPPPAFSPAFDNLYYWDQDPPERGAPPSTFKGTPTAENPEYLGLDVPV

[3] = SK-BR-3 cell growth inhibitors, pilot screen, 24 h, human (AID 572); conditions: SK-BR-3 viability, CellTiter-Glo luminescence, at 10 µM, stronger effect = lower value;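 further: compound exposure lasted between 18 and 24 h rather than exactly 24 h; 100% = carrier-treated control wells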
[4] = HUVEC growth inhibition – cell-based, human, primary screen (AID 575;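 active means viability at or below 30% in both replicate assays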;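 further: 100% = median of untreated cell wells with 0.1% DMSO on each plate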); conditions: HUVEC proliferation, CellTiter-Glo luminescence, 72 h; at 10 µM; stronger effect = lower value
[5] = growth inhibitors of H69AR lung tumor, primary screen, human, duplicate replicates (AID 580;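 active means viability at or under a set limit in both replicates, limit being median viability minus 3 SD, cut at about 48% in these data, passing the limit was not always enough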;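 further: 100% = mean luminescence of untreated wells and 0% = no signal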); conditions: H69AR lung tumor cells viability, ATP luminescence, 72 h; at 10 µM; stronger effect = lower value
[6] = reversal of MRP1-mediated doxorubicin resistance, pilot screen, H69AR cells, doxorubicin co-treatment (AID 601;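 active means viability loss from added drug above about 55%, and viability with drug at most 40%, in both replicates, limit read from the data, passing the limit was not always enough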); conditions: CellTiter-Glo, 72 h, at 10 µM; for differential viability (reversal): stronger effect = higher value
[7] = 384-well plate pilot, post-Golgi transport modulator project, inhibition of yeast transport mutant growth (AID 636; in the data active means inhibition above about 31%); conditions: absorbance 615 nm, about 18 h, stronger effect = higher value
[8] = growth suppression of yeast trafficking mutant, preliminary HTS, modulators of trafficking downstream of Golgi apparatus project, 1536-format plate, OD 615 nm (AID 637; in the data active means inhibition above about 30%); conditions: yeast transport mutant growth, absorbance 615 nm, 18 h; stronger effect = higher value
[9] = OD615 S. cerevisiae growth inhibition, permissive medium, pilot counter-assay, permissive growth control for S. cerevisiae lifespan shortening project (AID 705;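 active means growth inhibition above 25% in both replicates, a cutoff set 3 SD above the mean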); conditions: OD615, 24 h, at 10 µM, stronger effect = higher value
[10] = Restrictive medium S. cerevisiae growth inhibition, OD615, pilot screen of yeast lifespan reduction project, restrictive growth control (AID 706;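 active means growth inhibition above a set limit, 3 SD over mean compound inhibition, in both replicates, cut at about 43% in these data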;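 further: modified DeaD lifespan yeast strain shifted to restrictive glucose medium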); conditions: OD615, 48 h, at 10 µM, stronger effect = higher value
[11] = viability gain of MRP-1-high H69AR cells under doxorubicin, pilot screen, MRP-1 activator project, CellTiter-Glo, duplicate (AID 807;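 active means viability increase at or above a cutoff of the median across tested compounds plus 3 SD, cut at about 8.5% in these data, passing the limit was not always enough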;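 further: compound pretreatment 18-22 h then 72 h combined with doxorubicin; 0% = doxorubicin alone and 100% = vehicle without doxorubicin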); conditions: H69AR viability with doxorubicin, CellTiter-Glo luminescence; at 10 µM; stronger effect = higher value
[12] = growth suppression of beta-catenin knockout HCT116, pilot screen, human colon tumor cells (AID 823;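 active means cell viability at or below a set limit in both duplicate runs, the limit being the all-compound median minus 4 SD, cut at about 23% in these data, passing the limit was not always enough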;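 further: 0% = wells killed by 20 µM Hyamine and 100% = untreated DMSO cell wells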); conditions: CellTiter-Glo, 60 h, at 10 µM, stronger effect = lower value
[13] = growth suppression of PTEN-deleted HCT116, pilot screen, cell-based, HCT116 clonal line, CellTiter-Glo (AID 824;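 active means viability at or below 27.92% in each of two runs, the all-compound median minus 4 SD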;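 further: 0% = 20 µM Hyamine control and 100% = vehicle cell control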); conditions: 60 h, at 10 µM, stronger effect = lower value
[14] = inhibitors of the yeast RAM network, pilot screen, dse1pr::URA3 reporter, 5-FOA selection (AID 869;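 active means inhibition over a set limit, the all-compound mean plus 3 SD, in both replicate runs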;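 further: 0% = DMSO wells with no growth and 100% = 10 µM 1-NA-PP1 with full growth; RAM network block rescues cells from 5-FOA so hits raise OD615 growth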); conditions: S. cerevisiae dse1pr::URA3 5-FOA growth, OD615, 2 d; at 10 µM; stronger effect = higher value; strain carries analog-sensitive mutant Cbk1 kinase
[15] = RAM signaling pathway blockade in yeast – S. cerevisiae, Pdr1DBD-CYC8 efflux-inhibited sensitized strain, primary screen (AID 1298;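 active means RAM network inhibition above 8.4% in each of two replicates, 3 SD over the compound average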;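 further: 0% = DMSO untreated cells without growth and 100% = 10 µM 1-NA-PP1 full growth; higher means more yeast growth rescued from 5-FOA killing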); conditions: S. cerevisiae cbk1-as DSE1-URA3 strain, 5-FOA growth OD615, 2 d; at 50 µM; stronger effect = higher value
[16] = H69AR cells + 2 uM doxorubicin, measured here: viability with 2 uM doxorubicin, stronger effect = lower value
[17] = H69AR cells, compound alone cytotoxicity

Compound	viability [1]	Her2 level [2]	viability [3]	viability [4]	viability [5]	differential viability (reversal) ([6]; H69AR cells + 2 uM doxorubicin)	viability [6, 16]	viability [6, 17]	inhibition [7]	inhibition [8]	growth inhibition [9]	growth inhibition [10]	viability increase [11]	viability [12]	viability [13]	inhibition [14]	RAM network inhibition [15]
C=C(C)Cn1c(-c2ccccc2)nc2ccccc21	80%	102% (inactive)	80% (inactive)	117% (inactive)	96.1% (inactive)	0.815% (inactive)	95.3%	96.1%	-2.8% (inactive)	-1.45% (inactive)	-10.1% (inactive)	-9.65% (inactive)	-1.92% (inactive)	80.2% (inactive)	87.8% (inactive)	1% (inactive)	5.93% (inactive)
C=C(C)Cn1c(N2CC(C)CC(C)C2)nc2c1c(=O)[nH]c(=O)n2C (stereo not given)	84%	86% (inactive)	84% (inactive)	96.2% (inactive)	83.2% (inactive)	-11.8% (inactive)	95.1%	83.2%	-4.93% (inactive)	1% (inactive)	-5.73% (inactive)	0.695% (inactive)	-5.11% (inactive)	78.3% (inactive)	81.2% (inactive)	1.05% (inactive)	1.9% (inactive)
O=C(CSc1ncnc2nc[nH]c12)c1ccc(Cl)cc1	76%	98% (inactive)	76% (inactive)	63% (inactive)	91.1% (inactive)	-8.57% (inactive)	99.7%	91.1%	-3.47% (inactive)	2.13% (inactive)	1.02% (inactive)	11.4% (inactive)	-1.43% (inactive)	39.8% (inactive)	37.7% (inactive)	1.29% (inactive)	5.06% (inactive)
CCOC(=O)c1cccc(NC(=O)CNS(=O)(=O)c2cccs2)c1	95.5%	92% (inactive)	95.5% (inactive)	97% (inactive)	88.3% (inactive)	-2.06% (inactive)	90.4%	88.3%	-8.36% (inactive)	-5.71% (inactive)	-0.595% (inactive)	-4.69% (inactive)	0.66% (inactive)	102% (inactive)	97.7% (inactive)	1.43% (inactive)	0.44% (inactive)
COc1ccc(N(CC(=O)Nc2ccc3c(c2)OCO3)S(=O)(=O)c2c(C)nn(C)c2C)cc1	90.5%	90.5% (inactive)	90.5% (inactive)	118% (inactive)	99% (inactive)	13.8% (inactive)	85.1%	99%	-0.38% (inactive)	1% (inactive)	-8.51% (inactive)	-11.5% (inactive)	-2.78% (inactive)	93.3% (inactive)	90.5% (inactive)	2.33% (inactive)	3.88% (inactive)
COc1ccc(OC)c(C2C(C(=O)Nc3ccc(F)cc3)=C(C)Nc3nc(CCCO)nn32)c1 (stereo not given)	101%	120% (inactive)	101% (inactive)	91% (inactive)	101% (inactive)	5.54% (inactive)	95.4%	101%	0.13% (inactive)	-0.83% (inactive)	-9.55% (inactive)	7.19% (inactive)	-0.62% (inactive)	99.6% (inactive)	99.1% (inactive)	-1.06% (inactive)	-0.42% (inactive)
CCCCCn1c(=O)[nH]c2cc(C(=O)NCCN3CCOCC3)ccc2c1=O	99.5%	88% (inactive)	99.5% (inactive)	114% (inactive)	105% (inactive)	16.1% (inactive)	88.5%	105%	-7.03% (inactive)	0.33% (inactive)	-26.4% (inactive)	-10.6% (inactive)	-0.3% (inactive)	92.5% (inactive)	87.9% (inactive)	1.83% (inactive)	5.23% (inactive)
Cc1ccc(C(=O)CC2(O)C(=O)N(C)c3ccc(Br)cc32)c(C)c1 (stereo not given)	85%	88.5% (inactive)	85% (inactive)	77.7% (inactive)	75% (inactive)	-16.9% (inactive)	91.9%	75%	-4.13% (inactive)	-0.83% (inactive)	2.26% (inactive)	9.8% (inactive)	-4.61% (inactive)	71.5% (inactive)	74.7% (inactive)	2.44% (inactive)	4.59% (inactive)
O=C(CSc1nnnn1-c1ccccc1Cl)Nc1ccc2c(c1)OCCO2	91.5%	96% (inactive)	91.5% (inactive)	101% (inactive)	77.2% (inactive)	-7.98% (inactive)	85.2%	77.2%	-0.4% (inactive)	4.33% (inactive)	1.69% (inactive)	3.15% (inactive)	1.44% (inactive)	99.4% (inactive)	87.5% (inactive)	2.22% (inactive)	5.58% (inactive)
CCc1nnc(NC(=O)COC(=O)CN2C(=O)c3ccccc3C2=O)s1	104%	101% (inactive)	104% (inactive)	104% (inactive)	109% (inactive)	7.39% (inactive)	101%	109%	-9.32% (inactive)	-6.19% (inactive)	2.25% (inactive)	1.2% (inactive)	-1.95% (inactive)	96.8% (inactive)	89.8% (inactive)	0.785% (inactive)	5.31% (inactive)
